# Assay outcomes (PubChem BioAssay)
# Pf growth 96h – P. falciparum growth inhibition at 96 hour, primary screen for plastid delayed-death inhibitors; P. falciparum luciferase reporter growth, 96 h; Potency, µM (titrated, usually from 28.7 µM), actives largely listed as inhibitors; hit rate 6.9% among 320,000; AID 504834; active = well fitted inhibition curve with a large enough effect; inconclusive = small, poorly fitted or top-dose-only effect, or another doubt; inactive = no such curve, though single readings can be large or run the other way
#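 P. falciparum expressing integrated firefly luciferase grown in erythrocytes (2% hematocrit, 0.05% parasitemia final) with compounds for 96 hours at 37 C, 5% CO2. Growth inhibition read as loss of luminescence after adding luciferase detection reagent.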
# SARS PLP yeast – inhibitors of SARS-CoV papain-like protease in yeast. hit rate 0.19% among 330,000. S. cerevisiae expressing SARS-CoV PLpro, growth rescue. Potency, µM (top dose mostly 32.9 µM), most hits filed as activators. AID 485353; also: nearly all actives have a fitted effect of over 55% in size
# Pf growth 48h – P. falciparum growth inhibition at 48 hours (one generation); P. falciparum luciferase growth in erythrocytes, 48 h; Potency, µM (top dose mostly 28.7 µM), hits mostly inhibitors; hit rate 5.9% among 310,000; active = well fitted inhibition curve with a large enough effect; inconclusive = small, poorly fitted or top-dose-only effect, or another doubt; inactive = no such curve, though single readings can be large or run the other way
#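 In quantitative HTS format, infected erythrocytes bearing luciferase-reporter parasites were treated for a single generation at 37 C. Luminescence after adding detection reagent served as the growth measure.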
# Cycloheximide cs – counter-screen for Shiga toxin inhibitors: cycloheximide protein synthesis inhibition; cell reporter, cycloheximide protein synthesis inhibition counterscreen; max response, %; hit rate 12% among 300,000; AID 2314; in the data active = max response mostly above about 13%, no sharp cut-off; inactive = mostly below about 14%; also: read at 38.3 µM for the half of the compounds with a filed dose
# Shiga inhibitor – inhibitors of Shiga toxin in Vero cells; Vero cells, Shiga toxin protein synthesis inhibition reporter; inhibition, % at 38.7 µM; hit rate 9.2% among 290,000; AID 2315; in the data active = inhibition mostly above about 28%, no sharp cut-off; inactive = mostly below about 43%
# NS1 function inh – blocks influenza NS1 protein function; Potency, µM (series often up to 46.1 µM); hit rate 0.4% among 270,000; also: actives are rising curves; nearly all actives have a fitted effect of over 50% in size
#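 Growth recovery, yeast-based: influenza A NS1 expressed in S. cerevisiae causes slow growth, and suppressors are detected by OD600. The parent strain without NS1 is used as positive control.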
# Hits are given with their value; . = inactive; ? = inconclusive; / = no result given; + = active, no number; [ ] = another dose, or the depositor's remark. An excerpt weighted towards active compounds, which were near 21% of everything screened. Unless noted, calls follow the shape of the full dose curve.
SMILES,Pf growth 96h,SARS PLP yeast,Pf growth 48h,Cycloheximide cs,Shiga inhibitor,NS1 function inh
COc1ccc(C(C(N)=O)c2ncc(C(F)(F)F)cc2Cl)cc1OC (configuration not stated),.,.,.,.,.,.
O=C(C1CCN(S(=O)(=O)c2cc(Cl)ccc2Cl)CC1)N1CCCC1,.,.,?,.,.,.
COc1cc(OC)c2c(c1C(CCN1CCCC1)c1ccc(N(C)C)cc1)OC(=O)CC2c1ccc(N(C)C)cc1 (configuration not stated),/,/,/,.,.,/
COc1ccc(C(=O)NCC(O)COc2ccc(C(C)(C)C)cc2)cc1[N+](=O)[O-] (configuration not stated),6.6µM,.,.,.,.,.
CC(C)(C)NC(=O)NCc1cccnc1,.,.,.,.,.,.
COc1ccc(NC(=O)CN(c2ccc(OC)c(Cl)c2)S(=O)(=O)c2ccccc2)c(OC)c1,12µM,.,?,.,.,?
COc1ccccc1N1CCN(CCC(=O)Nc2cccc(Cl)c2)CC1,?,.,/,.,.,.
O=C(NC1(C(=O)NC2CCCCC2)CCCCC1)c1ccc2c(c1)OCO2,.,.,.,.,.,.
CCN(CC)C(=O)c1cccnc1,.,/,.,/,/,/
O=C(N/N=C/c1[nH]c2ccccc2c1Cl)c1cccc(Br)c1,12µM,.,?,.,.,.
CN(Cc1ccccc1)C(=O)COC(=O)c1cc(=O)c2ccccc2o1,/,.,/,/,/,/
COc1ccc(Br)cc1C(=O)Nc1cccc(C)c1,?,.,/,.,.,.
CCOc1ccc2ccccc2c1CNCCN1CCOCC1,5.2µM,.,13µM,.,.,.
COc1ccc(/C=N/Nc2nc(-c3cccc(S(=O)(=O)N4CCCC4)c3)cs2)c(OC)c1,?,.,13.1µM,.,.,?
Cc1ccsc1/C=N/NC(=O)c1ccc([N+](=O)[O-])cc1,.,.,.,24,.,/
COCCNC(=S)N1CCc2cc(OC)c(OC)cc2C1COc1cc(C)cc(C)c1 (configuration not stated),?,.,11.7µM,.,.,.
CNC(=O)c1ccccc1Nc1ccc(SC(F)F)cc1,?,.,.,23,24,.
COc1ccc(CCn2c(SCC(=O)Nc3cc(C)on3)nc3ccccc3c2=O)cc1OC,.,.,.,.,.,.
CC(CN1CCCCC1)OC(=O)c1ccc2c(c1)OCCO2 (configuration not stated),.,.,.,43,70,.
CCOc1cc(C(=S)N2CCOCC2)ccc1OC(=O)c1cc(OC)c(OC)c(OC)c1,.,.,.,.,.,.
O=C(O)c1c(C(=O)O)c(-c2ccc(Br)cc2)n2c1CSC2,.,.,.[0.00184 µM],.,.,.
CC1CCC2(CC1)NC(=O)N(Cc1cc(=O)n3ccsc3n1)C2=O (configuration not stated),.,.,.,.,.,.
COc1cc(OC)cc(C(=O)Nc2nc(CC(=O)NCc3ccc(F)cc3)cs2)c1,12µM,.,?,/,/,/
CSCc1ccc(C(=O)NCc2ccc(F)cc2)cc1,.,.,.,.,.,.
Cc1nn(C2CCS(=O)(=O)C2)c(C)c1CN(C)C(=O)c1ccc(S(=O)(=O)N(C)C)cc1 (configuration not stated),/,.,/,/,/,/
SMILES,Pf growth 96h,SARS PLP yeast,Pf growth 48h,Cycloheximide cs,Shiga inhibitor,NS1 function inh
CC(Sc1nnnn1-c1ccccc1)C(=O)Nc1ccccc1-c1ccccc1 (configuration not stated),2.9µM,.,?,.,.,?
CN(C)c1ccc(NC(=O)CN2CCN(CC(=O)Nc3ccc(F)cc3)CC2)cc1,.,.,.,19,.,.
CC(NC(=O)COC(=O)c1cn(-c2ccccc2)nc1-c1cccs1)c1ccccc1 (configuration not stated),3.3µM,.,/,.,.,.
O=C(COC(=O)CNS(=O)(=O)c1cccc(Br)c1)Nc1ccccc1Sc1ccccc1,.,.,.,.,.,.
Cc1cccc(Oc2coc3cc(OC(=O)c4cc5ccccc5oc4=O)ccc3c2=O)c1,.,.,.,40,.,.
O=S(=O)(Nc1ccc(Cl)cc1)c1ccc2c(c1)CCO2,.,.,.,.,.,.
O=[N+]([O-])/C=C1\C=CC=CN1Cc1ccc(Cl)cc1,.,.,.,.,.,.
Cc1cc(C)cc(C(=O)Nc2cc3c4c(c2)CC(=O)N4CCC3)c1,.,.,.,/,/,/
CCN=C1S/C(=C\c2ccc(-c3cccc(C(=O)O)c3)o2)C(=O)N1CC,.,.,.,83.2,+,/
CN(C)c1cc2c(cc1NS(=O)(=O)c1ccccc1)n(C)c(=O)n2C,.,.,.,.,.,.
O=C(c1ccccc1)c1cc2ccc(O)cc2oc1=O,0.17µM,.,.,21,.,.
COc1ccc(/C=C2\CCn3c2nc2ccccc2c3=O)cc1OC,.,.,.,28,.,.
CCCC1(C(=O)OCC)NC(c2ccc(N(C)C)cc2)C2C(=O)N(c3ccc(OCC)cc3)C(=O)C21 (configuration not stated),?,.,12µM,.,.,.
S=C(NCc1ccccc1)NNc1nc2ccccc2[nH]1,?,.,?,.,.,/
CC(Oc1ccccc1)c1ccnc(N)n1 (configuration not stated),.,.,.,21.9,.,.
CCOc1ccc(NC(=O)CN(C2CCCCC2)S(C)(=O)=O)cc1,.,.,/,.,.,.
CC(C)NC(=S)NC(=O)c1ccc(Cl)cc1Cl,.,7.94µM,.,.,.,.
COc1ccccc1N1CCN(C(CNC(=O)c2ccc3c(c2)OCO3)c2cccnc2)CC1 (configuration not stated),.,.,?,15,.,.
CC(NC(=O)c1cc2ccccc2o1)c1cccs1 (configuration not stated),8.3µM,.,/,.,.,.
CCc1nnc(NC(=O)CCC(=O)Nc2ccc(OC)cc2OC)s1,.,.,.,.,.,?
CCn1ccnc1CNC(=O)c1ccc(OC2CCN(C(=O)COC)CC2)cc1,5.2µM,.,.,.,.,.
O=C1CCCN1c1ccc(CNS(=O)(=O)c2ccc(F)cc2)cc1,/,.,.,14,.,.
COc1ccc(OC)c(NC(=O)CNC(c2ccccc2)c2ccccc2)c1,9.3µM,.,12µM,.,.,.
O=C(N/N=C/c1ccncc1)c1ccccc1,.,.,.,21,55,.
Cc1ccc2c([N+](=O)[O-])cccc2n1,.,.,.,.,.,?
SMILES,Pf growth 96h,SARS PLP yeast,Pf growth 48h,Cycloheximide cs,Shiga inhibitor,NS1 function inh
Cc1ccc(NC(=O)c2ccc(NS(=O)(=O)/C=C/c3ccccc3)cc2)nc1,.,.,?,.,.,.
COc1ccc(N2CCN(C(=O)c3cccc(Br)c3)CC2)c([N+](=O)[O-])c1,.,.,.,.,.,.
O=C(COc1ccc([N+](=O)[O-])cc1)Nc1ccncc1,?,.,.[5.75 µM],.,.,/
Cc1ccsc1C=C1C(=O)c2ccccc2C1=O,.,.,.,.,.,.
CC1=C(C(=O)N2CCCC(C(=O)c3cccc(C(F)(F)F)c3)C2)OCCO1 (configuration not stated),13.1µM,.,?,.,.,.
N#Cc1c(NC(=O)C2CC(Cl)=CCC2C(=O)O)sc2c1CCCC2 (configuration not stated),.,.,.,.,.,.
Cc1cc2cc(C=C(C#N)C#N)c(Cl)nc2cc1C,.,.,.,25,+,.
